Compound activity as filed in PubChem.
Only some compounds are listed: those with a hit (about 6% of all), similar ones and a draw of the others.
PLK1 PBD inh: qHTS for Inhibitors of PLK1-PDB (polo-like kinase 1 - polo-box domain): Primary Screen; 2.8% of 360,000 active; Plk1 PBD binding of FITC phosphopeptide, fluorescence polarization; AID 720504, 2013; Potency, µM, for inactives: max response, negative = inhibition, hits mostly inhibitors; also: series mostly up to about 57 µM; nearly all actives have a fitted effect of over 65% in size
Target sequence (P53350 whole entry, looked up, the tested form may be a part): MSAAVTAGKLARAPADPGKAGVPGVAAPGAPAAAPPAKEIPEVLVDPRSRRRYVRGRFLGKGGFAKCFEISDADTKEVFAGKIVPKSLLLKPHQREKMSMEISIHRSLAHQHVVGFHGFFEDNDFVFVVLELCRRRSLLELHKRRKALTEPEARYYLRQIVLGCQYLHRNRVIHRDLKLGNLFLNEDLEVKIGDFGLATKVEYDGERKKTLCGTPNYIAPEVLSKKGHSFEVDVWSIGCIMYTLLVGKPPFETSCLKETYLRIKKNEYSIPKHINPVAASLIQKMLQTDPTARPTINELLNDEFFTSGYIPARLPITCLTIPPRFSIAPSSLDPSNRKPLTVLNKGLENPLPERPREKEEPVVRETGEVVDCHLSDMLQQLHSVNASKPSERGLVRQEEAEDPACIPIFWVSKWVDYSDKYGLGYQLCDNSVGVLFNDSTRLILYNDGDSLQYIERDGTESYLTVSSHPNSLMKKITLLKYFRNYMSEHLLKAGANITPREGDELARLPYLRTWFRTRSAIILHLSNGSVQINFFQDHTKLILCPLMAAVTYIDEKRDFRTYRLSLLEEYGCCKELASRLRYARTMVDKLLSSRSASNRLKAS
Tau fibril ThT: qHTS for Inhibitors of Tau Fibril Formation, Thioflavin T Binding; Microtubule-associated protein tau (Homo sapiens), P10636; recombinant tau K18 P301L, heparin-induced fibrillization, ThT fluorescence; Potency, µM (highest dose often 57.4 µM), for the others: at the top dose activity, negative = inhibition, actives largely listed as inhibitors; 2.1% of 270,000 active; also: nearly all actives have a fitted effect of over 55% in size
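K18 P301L tau (15 uM + 0.24 uM Alexa 594-tagged), heparin 20 uM, NaOAc pH 7, 6 h 37 C; ThT 30 uM, 1 h RT, ex 450/em 510 nm.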
Tau fluor counter: Counterscreen qHTS for Inhibitors of Tau Fibril Formation, Fluorescence Polarization | tau K18 P301L Alexa594 fluorescence, heparin fibrillization | Potency, µM (doses to about 57.7 µM), for the others: at the highest dose activity change, negative = decrease | 0.93% of 280,000 active | AID 1463, 2008; also: nearly all actives have a fitted effect of over 55% in size
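Human tau K18 P301L (15 uM unlabeled, 0.24 uM Alexa 594-labeled) in 100 mM sodium acetate pH 7 with 20 uM heparin, 6 hr at 37 C. ThT 30 uM added, 1 hr ambient; Alexa 594 FP and total fluorescence read at 555/632 nm.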
Sfp PPTase inh: qHTS Assay for Inhibitors of Bacillus subtilis Sfp phosphopantetheinyl transferase (PPTase); 4'-phosphopantetheinyl transferase ffp (Bacillus subtilis), Q9F4F7; Biochemical Sfp PPTase activity, qHTS; Potency, µM, for the others: largest response in the series, negative = inhibition, most hits filed as inhibitors; 3.5% of 310,000 active; AID 1490, 2009;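 also: the enzyme is Sfp with the accession as filed and its product quenches rhodamine fluorescence; 0% = enzyme reaction without inhibitor and -100% = no enzyme wells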
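Fluorescence-quenching assay: 15 nM Sfp-PPTase preincubated 15 min at room temperature with compound, then 5 uM rhodamine-CoA and 12.5 uM BHQ-2-labelled YbbR peptide added. Fluorescence (ex 525/em 598 nm) read at start and after 30 min; difference gives rate.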
Tau fibril FP: qHTS for Inhibitors of Tau Fibril Formation, Fluorescence Polarization; Microtubule-associated protein tau (Homo sapiens), P10636; K18 P301L tau heparin fibrillization, Alexa594 FP, 6 h; Potency, µM (titrated, usually from 57.7 µM), without a hit: at the highest dose activity, negative = inhibition, most hits filed as inhibitors; 0.39% of 280,000 active; also: nearly all actives have a fitted effect of over 55% in size
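Compound effects on tau fibrillization are measured by Alexa 594 fluorescence polarization (ex 555, em 632 nm). K18 P301L tau is used at 15 uM with 0.24 uM labeled tracer, and 20 uM heparin induces aggregation over 6 hr at 37 C.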
VDR inh: Inhibitors of the vitamin D receptor (VDR): qHTS; Potency, µM, inactives show max response, negative = inhibition, most hits filed as inhibitors; VDR-SRC2-3 peptide fluorescence polarization, 2 h; AID 504847, 2011; 0.93% of 400,000 active
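Inhibition of the VDR/SRC2-3 peptide interaction is quantified by fluorescence polarization. Compounds (23 nl, pintool) incubate with the reagents for 2 hours at ambient room temperature.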
* hit, by the source's call; ! = repeats disagree; [ ] = remark or other dose. Calls follow the shape of the dose curve; as a rule, active = well fitted curve in the direction sought with a large enough effect; inconclusive = small, poorly fitted or top-dose-only effect, or another doubt; inactive = no such curve, though single readings can be large; an effect the other way counts as inactive or inconclusive. Unless noted, % is scaled to controls: 0 for no effect and ±100 for the full control effect; potency is read from the fitted curve at half-maximal effect.

Results for CCn1nc(NS(=O)(=O)c2ccc(NC(C)=O)cc2)c2cc3ccccc3nc21 ?
PLK1 PBD inh: 24µM*; Sfp PPTase inh: 23%; VDR inh: inconclusive

Results for CO/N=C\CC(=O)Nc1ccc(Cl)cc1Cl ?
PLK1 PBD inh: 21µM*; Tau fibril ThT: 10%; Tau fluor counter: 2%; Sfp PPTase inh: -7%; Tau fibril FP: 4%; VDR inh: inconclusive

What do the screens show for `CCCCc1ccc(C(=O)Nc2ccc3nc(N4CCN(CC)CC4)cc(C)c3c2)cc1`?
Tau fibril ThT: inconclusive; Tau fluor counter: inconclusive; Tau fibril FP: -11%; VDR inh: 7%

Results for Cc1nc(NC(=O)CSc2nc(N)cc(N)n2)sc1C ?
PLK1 PBD inh: -11%; Sfp PPTase inh: 10%; VDR inh: -17%

How did Cc1ccc(-n2c(-c3ccco3)n[nH]c2=S)cc1 do in these assays?
PLK1 PBD inh: -7%; Tau fibril ThT: -6%; Tau fluor counter: -9%; Sfp PPTase inh: 79µM*; Tau fibril FP: -7%; VDR inh: -15%

How did Cc1cccc(NC(=O)CSc2ccc(-c3ccccn3)nn2)c1C do in these assays?
PLK1 PBD inh: -7%; Tau fibril ThT: -8%; Tau fluor counter: -7%; Sfp PPTase inh: -5%; Tau fibril FP: 3%; VDR inh: 2%

How did O=C1c2oc3ccc(Cl)cc3c(=O)c2C(c2ccccn2)N1CCCN1CCOCC1 (stereo not drawn) do in these assays?
PLK1 PBD inh: inconclusive; Tau fibril ThT: inconclusive; Tau fluor counter: 4%; Sfp PPTase inh: 25µM*; Tau fibril FP: 6%; VDR inh: inconclusive

Results for CC(C)CNC(=O)c1cccc(NC(=O)CSc2ccccc2)c1 ?
PLK1 PBD inh: -14%; Tau fibril ThT: -3%; Tau fluor counter: -10%; Sfp PPTase inh: 10%; Tau fibril FP: 8%; VDR inh: -12%

What do the screens show for `CCOC(=O)C1(C)CCCN(C(=O)c2ccc(OC(F)F)cc2)C1` (stereo not drawn)?
PLK1 PBD inh: -2%

Results for CC(C)n1ncc2c(C(=O)O)cc(C3CC3)nc21 ?
PLK1 PBD inh: 30µM*; Tau fibril ThT: 4%; Tau fluor counter: 8%; Sfp PPTase inh: -6%; Tau fibril FP: 0%; VDR inh: inconclusive

What do the screens show for `O=C(C=C=Nc1ccccc1)C(=O)N=C=Cc1ccccc1`?
PLK1 PBD inh: -3%; Tau fibril ThT: 10µM*; Tau fluor counter: inconclusive; Sfp PPTase inh: -1%; Tau fibril FP: inconclusive; VDR inh: inconclusive

What do the screens show for `N=C1S/C(=C\c2ccco2)C(=O)N1c1ccc2c(c1)OCO2`?
PLK1 PBD inh: -26%; Tau fibril ThT: 16µM*; Tau fluor counter: inconclusive; Sfp PPTase inh: inconclusive; Tau fibril FP: -2%; VDR inh: -13%

What do the screens show for `O=C1Nc2cc(Cl)cnc2N2CCCC12` (stereo not drawn)?
PLK1 PBD inh: 30µM*; Tau fibril ThT: 14µM*; Tau fluor counter: inconclusive; Sfp PPTase inh: 50µM*; Tau fibril FP: inconclusive; VDR inh: inconclusive

What do the screens show for `C/C=C\C1=C(CO)[C@H](O)[C@H]2O[C@H]2[C@H]1O`?
Tau fibril ThT: -6%[11.5 µM]; Tau fluor counter: -9%[11.6 µM]; Sfp PPTase inh: 8%; Tau fibril FP: -11%[11.6 µM]
